From PubChem BioAssay (NCI)
The panel holds about 83,000 compounds, 20% with a hit somewhere; the sample as a whole holds those more often.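 Cells were grown in 96-well plates and exposed to the test compound at a single concentration for 48 hours; results are reported as percent growth, with values below 10 considered active.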 The source made the active and inactive calls.

Each molecule was assayed on HL-60(TB) leukemia (assay: NCI-60 one-dose screen, 48 h (100 = growth as untreated, 0 = no growth, -100 = all killed)). Conditions: 10 µM unless noted.
In the case of C[n+]1c2ccccc2c(Nc2ccc(N3CCCCC3)cc2)c2[nH]c3ccccc3c21, the growth is reported as -55.6% (active).
In the case of O=C1Nc2ccccc2/C1=C/C(=O)c1ccc(N2CCCCC2)cc1, the growth is reported as -6.32% (active).
Clc1ccc(Nc2ncc(Cc3cccc(Cl)c3Cl)s2)cc1 was tested, and the growth was 100% (inactive).
With O=C(/C=C/c1ccccc1)c1ccc(Nc2nc(Nc3ccc(F)cc3)nc(Nc3ccc(Cl)cc3)n2)cc1 the growth was 43.9% (inactive).
With O=C(CCCCCCC(=O)Nc1ccccc1)NO the growth was -0.31% (active).
With CCOC(=O)c1c(NC(=O)c2ccccc2)sc2c3c(ccc12)OCN(C)C3 the growth was -62.5% (active).
CCOC(=O)c1cc(Cl)c(O)c(Cl)c1 was tested, and the growth was 64.9% (inactive).
For COc1ccccc1NC(=O)c1cc2cc(Br)ccc2cc1O, the growth was -33.7% (active).
With CCOC(=O)NN1CC(O)=C(c2nc(-c3ccc(Br)cc3)cs2)C1=N the growth was 98.8% (inactive).
In the case of CC(C)Sc1nc(NNC(N)=S)c(C#N)c(-c2ccc(F)cc2)n1, the growth is reported as 94.9% (inactive).
In the case of Cc1nc2nc(SCC(=O)O)[nH]c2c(=O)[nH]1, the growth is reported as 94.7% (inactive).
With Oc1ccccc1O the growth was 55.8% (inactive).
In the case of Cn1cc(-c2ccc3c(c2)ncn3-c2ccc(CC(=O)Nc3cc(C(C)(C)C)on3)cc2)cn1, the growth is reported as 67.4% (inactive).
CC[C@H](CO)Nc1nc(NCc2ccccc2)c2ncn(C(C)C)c2n1 was tested, and the growth was 48.1% (inactive).
In the case of CCOC(=O)c1cc(C(=O)c2ccc(Br)cc2)n2cc(C)cc(C)c12, the growth is reported as 103% (inactive).
With N=C(N)c1ccc(-c2ccc(-c3cc(Cl)cc(Cl)c3)s2)nc1 the growth was -7.02% (active).
In the case of O=C(Nc1ccc2ncnc(Nc3ccc(F)c(Cl)c3)c2c1)c1cccs1, the growth is reported as 89.7% (inactive).
With COc1cc(/C=N/NC(=O)c2ccc3nc(-c4ccc(Cl)cc4)[nH]c3c2)cc(OC)c1OC the growth was 44.9% (inactive).
In the case of Cc1nc(NN)c([N+](=O)[O-])c(NN)n1, the growth is reported as 68.1% (inactive).
For CCCCCc1cc[n+](CC(=O)c2ccc(Cl)cc2)cc1, the growth was 94% (inactive).
COc1ccc(OC)c2c1[nH]c(=O)c1c3ccccc3cn21 was tested, and the growth was -49.3% (active).
For Cc1ccc(O)c(C(=O)c2ccccc2)c1, the growth was 73.1% (inactive).
With O=C(O)C1CCC(=O)N1C(=O)OCc1ccccc1 (stereo not given) the growth was 84.1% (inactive).
With O=c1oc2ccc(-c3ccc(F)cc3F)cc2c(=O)n1-c1cccc(C(F)(F)F)c1 the growth was -33.3% (active).
With COc1cc(C2c3cc4c(cc3C3OC(=O)C2C3CO)OCO4)cc(OC)c1OC (stereo not given) the growth was -17.2% (active).
With COc1ccc(CCn2cncc2-c2c[nH]c3ccccc23)cc1 the growth was 93.5% (inactive).
For COc1ccc(-c2cc(-c3ccc(Nc4ccnc5cc(Cl)ccc45)cc3)nc(N3CCOCC3)n2)cc1, the growth was 7.25% (active).
With COC1OC(COS(=O)OC)C(O)C(O)C1OS(=O)OC (stereo not given) the growth was 82.6% (inactive).
In the case of Fc1ccc(Nc2ccnc(N3CCN(c4ccnc5cc(Cl)ccc45)CC3)n2)cc1, the growth is reported as 15.9% (inactive).
For CCn1cc(C(=O)NNC(=S)Nc2ccc(C)cc2)c(=O)c2ccc(C)nc21, the growth was 94.5% (inactive).
CC(=O)N1N=C(c2ccc(Nc3nc(Nc4ccccc4)nc(Nc4ccccc4)n3)cc2)CC1c1ccccc1 (stereo not given) was tested, and the growth was 79.3% (inactive).
In the case of CC1(C)CC(=O)C2=C(C1)OC1=C(C(=O)CC(C)(C)C1)C2c1ccc(OCc2cn(-c3ccc(F)cc3F)nn2)cc1, the growth is reported as 42.2% (inactive).
In the case of CC(=O)OCCCCCCn1c2ccccc2c2c3c(c4c5ccccc5n(C)c4c21)C(=O)N(O)C3=O, the growth is reported as 41.2% (inactive).
CCCCCCCCCCCCCCCCCC(=O)Nc1ccc(O)cc1 was tested, and the growth was 5.77% (active).
For N=C(N)c1ccc(-c2ccc(-c3ccccc3)o2)cc1, the growth was -62% (active).
For CCN(CC)CCCC(C)N/C(=C1\C(=O)NC(=O)\C1=C(/NC(C)CCCN(CC)CC)c1cccc(OC)c1)c1cccc(OC)c1 (stereo not given), the growth was -35.6% (active).
For COc1ccc(S(=O)(=O)n2cc(C3OC(c4cc(OC)c(OC)c(OC)c4)=NN3C(C)=O)c3ccccc32)cc1OC (stereo not given), the growth was 111% (inactive).
In the case of C=CC(=O)N1CC2(CCC(n3nc(-c4ccc(Oc5ccccc5)cc4)c4c(N)ncnc43)CC2)C1, the growth is reported as -38.5% (active).
O=C1NCN(CCO)CN1 was tested, and the growth was 97.5% (inactive).
For O=C(c1nnc(Nc2ccccc2Br)o1)c1c[nH]c2ccccc12, the growth was 103% (inactive).
